Assay outcomes from PubChem BioAssay.
Cycloheximide cs – counter-screen hit for Shiga toxin inhibitors, cycloheximide; cell reporter, cycloheximide protein synthesis inhibition counterscreen; max response, %; actives 12% (n = 300,000); AID 2314; in the data active means max response mostly above about 13%, no sharp cut-off; inactive means mostly below about 14%; further: read at 38.3 µM for the half of the compounds with a filed dose; 0% is about no effect
RE007 growth inh – less growth of the S. pombe RE007 Vpr strain; actives 0.21% (n = 360,000); Potency, µM (doses to about 92.2 µM), for the others: at the highest dose activity change, negative = less growth, hits mostly inhibitors; S. pombe RE007 Vpr strain, BacTiter-Glo ATP luminescence, 24 h; active means well fitted falling curve with a large enough effect; inconclusive means small, poorly fitted or top-dose-only effect; inactive means no such curve, though single readings can be large or run the other way; further: potency means the concentration at half of the fitted maximal effect; on the % scale 0 is the no-effect control and ±100 the full control effect; nearly all actives have a fitted effect of over 50% in size
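Fission yeast RE007 carrying one integrated HIV-1 vpr copy, seeded at OD 0.01 in PMG+AL medium with 23 nL pinned compound. Grown 24 h at 30 degrees; viability read by BacTiter-Glo luminescence after 5 min.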
FBPA Giardia inh – blocks Giardia fructose-bisphosphate aldolase activity | A8B2U2 | actives 0.71% (n = 290,000) | Potency, µM (series often up to 59.6 µM), inactives show at the top dose activity, negative = inhibition, actives largely listed as inhibitors | purified Giardia FBPA; further: potency means the concentration at half of the fitted maximal effect; on the % scale 0 is the no-effect control and ±100 the full control effect; nearly all actives have a fitted effect of over 55% in size
Target sequence (A8B2U2 whole entry, looked up): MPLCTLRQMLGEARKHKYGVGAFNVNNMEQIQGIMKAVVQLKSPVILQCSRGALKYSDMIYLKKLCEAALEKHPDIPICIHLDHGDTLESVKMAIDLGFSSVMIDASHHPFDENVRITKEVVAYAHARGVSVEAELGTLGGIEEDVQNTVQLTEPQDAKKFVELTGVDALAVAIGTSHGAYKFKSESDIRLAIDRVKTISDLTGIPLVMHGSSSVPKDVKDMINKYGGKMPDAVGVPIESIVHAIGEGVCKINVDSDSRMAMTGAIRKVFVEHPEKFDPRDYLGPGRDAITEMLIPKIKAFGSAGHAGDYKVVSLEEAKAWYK
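40 nM FBPA preincubated 10 min at RT with compound (up to 57.5 uM final), then substrate plus GAPDH/TPI/NAD/arsenate coupling and diaphorase/resazurin added. Fluorescence read after 20 min at RT, 525/598 nm.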
TbPYK inhibitor – T. brucei pyruvate kinase inhibition. TbPYK enzyme, Kinase-Glo Plus ATP luminescence, 45 min. Potency, µM (top dose mostly 76.8 µM), for inactives: top-dose activity, negative = inhibition, hits mostly inhibitors. actives 0.12% (n = 410,000). AID 624173; further: potency means the concentration at half of the fitted maximal effect; on the % scale 0 is the no-effect control and ±100 the full control effect; nearly all actives have a fitted effect of over 50% in size
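Activity of T. brucei pyruvate kinase was followed by Kinase-Glo Plus luminescence after the enzyme reacted 45 min at room temperature with 130 uM ADP (final) and substrate. Test compounds were added before ADP at multiple concentrations.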
Shiga inhibitor – blocks Shiga toxin action in Vero cells | Vero cells, Shiga toxin protein synthesis inhibition reporter | inhibition, % at 38.7 µM | actives 9.2% (n = 290,000); in the data active means inhibition mostly above about 28%, no sharp cut-off; inactive means mostly below about 43%; further: 0% is about no effect
LmPK inhibitor – inhibitors of Leishmania mexicana pyruvate kinase. Q27686. purified LmPK, Kinase-Glo ATP luminescence, 1 h. Potency, µM (highest dose often 57.5 µM), without a hit: at the top dose activity change, negative = inhibition, usual class: inhibitors. actives 0.37% (n = 290,000); further: potency means the concentration at half of the fitted maximal effect; on the % scale 0 is the no-effect control and ±100 the full control effect
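qHTS format; LmPK 0.1 nM; substrates PEP 0.5 mM and ADP 0.1 mM. One-hour room-temperature incubation, then coupled luciferase luminescence; 0.5 nM enzyme wells mark activation.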
Numbers without * were called inactive. The sample as a whole holds a higher share of hits than the screen did. Unless noted, the call rests on the fitted dose curve; in most records, active means well fitted curve in the direction sought with a large enough effect; inconclusive means small, poorly fitted or top-dose-only effect, or another doubt; inactive means no such curve, though single readings can be large; an effect the other way counts as inactive or inconclusive.

What do the screens show for `Nc1ncnc2c1ncn2[C@@H]1O[C@H](COP(=O)(O)OP(=O)(O)OP(=O)(O)OP(=O)(O)OC[C@@H]2O[C@H](n3cnc4c(N)ncnc43)[C@@H](O)[C@@H]2O)[C@H](O)[C@H]1O`?
FBPA Giardia inh: -2%

How did Cc1cc(C(=O)Nc2cccc(C(=O)O)c2)oc1C do in these assays?
Cycloheximide cs: 38*; RE007 growth inh: -4%; FBPA Giardia inh: -1%; TbPYK inhibitor: inconclusive; Shiga inhibitor: 81*; LmPK inhibitor: inconclusive

Results for CC(C)OC(=O)Cn1nnc2c(cnn2-c2ccccc2)c1=O ?
Cycloheximide cs: 46*; RE007 growth inh: -8%; FBPA Giardia inh: 9%; TbPYK inhibitor: -13%; Shiga inhibitor: 65*; LmPK inhibitor: -2%

What do the screens show for `CCOC(=O)C1(Cc2cccc(Cl)c2)CCCN(C(=O)c2cnn(CC)c2)C1` (centres undefined)?
Cycloheximide cs: 22*; RE007 growth inh: -7%; FBPA Giardia inh: 5%; TbPYK inhibitor: 3%; Shiga inhibitor: 39*; LmPK inhibitor: -5%

What do the screens show for `COC(=O)Cc1cc(=O)[nH]c(Nc2nc3ccccc3o2)n1`?
Cycloheximide cs: 17*; RE007 growth inh: -2%; FBPA Giardia inh: 0%; TbPYK inhibitor: -6%; Shiga inhibitor: 31*; LmPK inhibitor: 4%

Results for COc1ccc(Cl)cc1NC(=O)CCCn1c(C)c2cnn(-c3ccccc3)c(=O)c2c1C ?
TbPYK inhibitor: -7%

How did Cc1cc(NC(=O)c2ccc(Cl)c([N+](=O)[O-])c2)no1 do in these assays?
Cycloheximide cs: 7; RE007 growth inh: 0%; FBPA Giardia inh: -4%; TbPYK inhibitor: -5%; Shiga inhibitor: 8; LmPK inhibitor: -2%

Results for CCC(=O)Nc1ccc(NC(=O)CSc2nnnn2C2CCCC2)cc1C ?
Cycloheximide cs: 3; RE007 growth inh: -6%; FBPA Giardia inh: 13%; TbPYK inhibitor: -1%; Shiga inhibitor: -7; LmPK inhibitor: -3%

What do the screens show for `CCOC(=O)Cc1cc(=O)[nH]c(Nc2nc3ccccc3o2)n1`?
Cycloheximide cs: 18; RE007 growth inh: 2%; FBPA Giardia inh: 22%; TbPYK inhibitor: 2%; Shiga inhibitor: 77*; LmPK inhibitor: 3%

What do the screens show for `Cc1ccccc1-c1ccc2ncnc(-n3ccnc3)c2c1`?
FBPA Giardia inh: 9%

Results for Cc1ccc(NC(=O)c2c(Cl)n(C)c3ccccc23)cc1 ?
Cycloheximide cs: 30*; RE007 growth inh: -9%; FBPA Giardia inh: -4%; TbPYK inhibitor: -3%; Shiga inhibitor: 38; LmPK inhibitor: -1%

What do the screens show for `CSc1ncc(C(=O)NCc2ccc(F)cc2)c(-c2ccccc2)n1`?
TbPYK inhibitor: 3%

What do the screens show for `N#Cc1cnn(-c2cccc(Cl)c2)c1-n1cccc1`?
Cycloheximide cs: 1; RE007 growth inh: 7%; FBPA Giardia inh: 6%; TbPYK inhibitor: 0%; Shiga inhibitor: -1; LmPK inhibitor: 3%

What do the screens show for `CCn1c(SCc2nc3ccccc3s2)nnc1-c1cccs1`?
Cycloheximide cs: 59*; RE007 growth inh: 4%; FBPA Giardia inh: -15%; TbPYK inhibitor: -24%; Shiga inhibitor: 59*; LmPK inhibitor: 0%

Results for O=C(N/N=C\c1cn[nH]c1-c1ccc(Cl)cc1)c1cccs1 ?
Cycloheximide cs: 36*; RE007 growth inh: -9%; FBPA Giardia inh: -2%; TbPYK inhibitor: 10%; Shiga inhibitor: 81*; LmPK inhibitor: -3%

What do the screens show for `CCc1nc2oc3ccccc3c(=O)c2c(=O)n1-c1ccc(C)cc1`?
Cycloheximide cs: 41*; RE007 growth inh: 2%; FBPA Giardia inh: -12%; TbPYK inhibitor: -4%; Shiga inhibitor: 64*; LmPK inhibitor: 4%

Results for COc1ccc(OCC(=O)Nc2ccccc2C(=O)OCc2cc(=O)n3nc(C)sc3n2)cc1 ?
TbPYK inhibitor: 4%

How did O=C(c1cc(-c2ccc(F)cc2)on1)N1CCOCC1 do in these assays?
Cycloheximide cs: 27*; RE007 growth inh: 1%; FBPA Giardia inh: 8%; TbPYK inhibitor: -1%; Shiga inhibitor: 45; LmPK inhibitor: -3%

Results for Cc1nc(Nc2ccccc2)sc1C ?
Cycloheximide cs: 46*; RE007 growth inh: -23%; FBPA Giardia inh: -3%; TbPYK inhibitor: inconclusive; Shiga inhibitor: 71*; LmPK inhibitor: 3%

Results for O=C(NN/C(=N/S(=O)(=O)c1ccc(Cl)cc1)c1ccccc1)c1cccc(Cl)c1 ?
Cycloheximide cs: 31*; RE007 growth inh: inconclusive; FBPA Giardia inh: -10%; TbPYK inhibitor: 0%; Shiga inhibitor: 81*; LmPK inhibitor: -4%

What do the screens show for `Cc1cc(C(=O)COC(=O)CNC(=O)c2ccco2)c(C)n1Cc1ccco1`?
Cycloheximide cs: 11; FBPA Giardia inh: 1%; TbPYK inhibitor: 5%; Shiga inhibitor: 12; LmPK inhibitor: -3%

What do the screens show for `CCN(CC)S(=O)(=O)c1cc(NC(=O)CSc2nccn2C)ccc1C`?
Cycloheximide cs: 16*; RE007 growth inh: -13%; FBPA Giardia inh: 0%; TbPYK inhibitor: 1%; Shiga inhibitor: 103*; LmPK inhibitor: 5%

How did COc1ccccc1OCc1nc2ccccc2n1C do in these assays?
Cycloheximide cs: 51*; RE007 growth inh: 1%; FBPA Giardia inh: -7%; TbPYK inhibitor: 3%; Shiga inhibitor: 134*; LmPK inhibitor: -6%

What do the screens show for `Cc1ncc(CO)c(CNc2ccc(-c3nc4ccccc4[nH]3)cc2)c1O`?
Cycloheximide cs: 16*; RE007 growth inh: 6%; FBPA Giardia inh: 8%; TbPYK inhibitor: 0%; Shiga inhibitor: 28; LmPK inhibitor: 0%

How did Cc1ccc(NC(=O)/C(C#N)=C/c2ccc(C(C)C)cc2)cc1C do in these assays?
TbPYK inhibitor: -7%

Results for O=C(c1cc2cc(F)ccc2[nH]1)N1CCC2(CC1)OCCO2 ?
Cycloheximide cs: 30*; RE007 growth inh: -1%; TbPYK inhibitor: -1%; Shiga inhibitor: 50*; LmPK inhibitor: 3%

How did O=[N+]([O-])c1ncccc1OCc1ccc(Cl)c(Cl)c1 do in these assays?
Cycloheximide cs: 38*; RE007 growth inh: inconclusive; FBPA Giardia inh: 11%; TbPYK inhibitor: -3%; Shiga inhibitor: 58*; LmPK inhibitor: -2%

How did Cc1ccccc1Nc1c(-c2c[nH]c3ccccc23)nc2cccc(C)n12 do in these assays?
TbPYK inhibitor: 0%
